# From PubChem BioAssay
# A selection: hits, their analogues and other compounds. The true share with any hit is near 1.1%.
# AGP1 TOR yeast – yeast TOR pathway AGP1-GFP modulation; S. cerevisiae AGP1-GFP multiplex flow cytometry, 3 h; GFP as percent of DMSO wells; hit rate 0.02% among 320,000; AID 2066; GFP response vs DMSO, % at 10 µM;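 active = GFP response relative to DMSO above a set limit, near screen average plus 3 SD, cut at about 150% in these data; inconclusive = fewer than 70 cells counted for the yeast strain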;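 also: median GFP channel fluorescence of the gated AGP1 strain per well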
# MEP2 TOR yeast – yeast TOR pathway MEP2-GFP modulation; S. cerevisiae MEP2-GFP strain, flow cytometry GFP, 3 h; 100% = DMSO control level; GFP response vs DMSO, % at 10 µM; hit rate 0.51% among 330,000;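 active = GFP response versus DMSO above a set limit, roughly screen mean plus 3 SD, cut at about 180% in these data; inconclusive = fewer than 70 cells counted for a yeast strain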;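 also: median GFP fluorescence of the barcode-gated MEP2-GFP cells per well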
# RPL19A-GFP yeast – alters RPL19A-GFP fluorescence in TOR pathway yeast screen; AID 2025; hit rate 0.3% among 330,000; percent response vs DMSO, % at 10 µM; S. cerevisiae RPL19A-GFP strain, flow cytometry, 3 h; stronger effect = lower value;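 active = percent response vs DMSO below 50%; inconclusive = fewer than 70 events counted for the yeast strain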;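 also: median channel GFP fluorescence of the barcoded RPL19A-GFP strain; ratio of sample median GFP to plate DMSO average so 100% = DMSO; lower means less RPL19A-GFP as with rapamycin TOR inhibition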
# CIT2-GFP yeast – modulators of TOR pathway CIT2-GFP in S. cerevisiae; S. cerevisiae CIT2-GFP strain, flow cytometry, 3 h; 100 means same as DMSO wells; GFP response vs DMSO, % at 10 µM; hit rate 0.065% among 320,000;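 active = GFP response relative to DMSO above a set limit, near the screen mean plus 3 SD, cut at about 150% in these data; inconclusive = Fewer than 70 cells measured for a yeast strain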;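 also: ratio of well median GFP fluorescence to mean of DMSO wells on the plate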
# LAP4 TOR yeast – yeast TOR pathway LAP4-GFP modulation; GFP response vs DMSO, % at 10 µM; hit rate 0.34% among 320,000; S. cerevisiae LAP4-GFP multiplex, flow cytometry GFP, 3 h; median GFP as percent of DMSO wells;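 active = GFP response vs DMSO above a set limit, about the screen mean plus 3 SD, cut at about 150% in these data; inconclusive = under 70 cell events counted for the yeast strain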
# VLA-4 inh – inhibition in a human VLA-4 binding assay; hit rate 0.2% among 330,000; inhibition, % (about 7 µM as worked out from the volumes in the protocol); P13612; VLA-4 expressing cells, ligand binding flow cytometry; AID 2557; in the data active = inhibition above about 50%
# Active calls of the source: *; i = inactive; u = inconclusive; x = no result shown; [ ] = dose if it differs, or a comment.
SMILES,AGP1 TOR yeast,MEP2 TOR yeast,RPL19A-GFP yeast,CIT2-GFP yeast,LAP4 TOR yeast,VLA-4 inh
COC(=O)C(NC(=O)c1ccccc1)=C1C=C(C)OC(C)=C1,x,209*[may fluoresce violet],64,u,101,9
CCN(C(=O)CSc1nc2ccc(C)cc2[nH]1)C1CCS(=O)(=O)C1 (configuration not stated),91,88,92,85,87,6
CCN1/C(=C/C=C/C=C/c2sc3ccccc3[n+]2CC)Sc2ccccc21,36,265*[may fluoresce red],u,109,u,i
Cc1c(NC(=O)Nc2ccccc2)c(=O)n(-c2ccccc2)n1C,89,93,95,99,82,-21
O=C(NCc1cccnc1)C1CCN(S(=O)(=O)c2cc([N+](=O)[O-])ccc2Cl)CC1,100,105,102,102,97,2
COC(=O)CCCNC(=O)c1ccc2oc(CCCc3ccccc3)nc2c1,99,100,97,98,105,9
Oc1c(Br)cc(Br)cc1C=NCc1ccc(F)cc1,93,101,101,99,139,2
COc1ccc(C(=O)NC(=S)NNC(=O)COc2ccccc2)cc1,97,92,93,91,99,9
COc1ccc(OC)c2c1cc(C(=O)N[C@@H](C)C(=O)N[C@@H](C(=O)O)c1ccccc1)n2C,103,107,105,106,94,5
O=C(OC(C(=O)NCc1ccccc1)c1ccccc1F)c1ccco1 (configuration not stated),106,96,102,107,100,3
Cc1ccsc1CNCC(O)c1ccccc1 (configuration not stated),102,97,102,108,96,0
CCOC(=O)c1c(NC(=O)CN2CCCc3ccccc32)sc(C(C)=O)c1C,u,213*[may fluoresce violet],54,u,88,-29
COc1ccc(NC(=O)COC(=O)c2ccco2)c([N+](=O)[O-])c1,113,202*,122,217*,145,0
CC(C)=NOC(=O)c1c(C)noc1-c1snnc1C,22,603*[may fluoresce violet],56,u,113,11
CCOc1ccc(NC(=O)NCCCN2CCCC2)cc1,u,251*[may fluoresce violet],39*[may fluoresce violet],u,95,13
O=c1[nH]c(-c2ccccn2)nc2ccccc12,92,94,94,98,97,-7
Cc1cc(N2CCOCC2)n2nc(C)c(-c3ccccc3)c2n1,98,101,96,107,90,-10
O=C(c1cccc(C(F)(F)F)c1)C1CCCN(C(=O)CN2CCOC2=O)C1 (configuration not stated),99,99,97,x,92,-4
O=C(/C(=C/O)N=Nc1ccc(Cl)cc1)c1ccncc1,78,122,64,68,203*,6
Cc1noc(C)c1S(=O)(=O)Nc1cccc(CO)c1,113,96,92,152*[may fluoresce green],111,1
O=C(CCN1C(=O)S/C(=C/c2ccccc2)C1=O)Nc1ccc(O)c(C(=O)O)c1,u,142,17*[may fluoresce violet],u,86,26
Cc1cccc(SC2CCN(C(=O)C3CCC(=O)N(C4CC4)C3)CC2)c1 (configuration not stated),100,95,98,106,91,2
Fc1ccc(N2CCN(c3nnnn3-c3ccccc3)CC2)cc1,100,99,99,106,106,-1
CCC1CCCCN1CCN1C(=O)C2C(C(=O)Nc3cccc(OC)c3)C3C=CC2(O3)C1C(=O)NC1CCCCC1 (configuration not stated),19,560*[may fluoresce violet],54,u,83,12
O=S(=O)(Nc1ccc(S(=O)(=O)Nc2ncccn2)cc1)c1ccccc1,98,105,105,103,90,-1
SMILES,AGP1 TOR yeast,MEP2 TOR yeast,RPL19A-GFP yeast,CIT2-GFP yeast,LAP4 TOR yeast,VLA-4 inh
CN(CC(=O)N1CCN(c2ccccc2)CC1)C1CCCc2ccccc21 (configuration not stated),98,104,98,104,94,1
O=C(NCc1ccccc1F)C1CCCN(C(=O)Nc2ccccc2)C1 (configuration not stated),105,105,103,109,105,10
Cc1ccc2[nH]c3c(=O)n(CC(=O)Nc4ccccc4N4CCN(C)CC4)ncc3c2c1,u,258*[may fluoresce violet],43*[may fluoresce violet],u,56,4
N#C/C(=C/c1ccc(N2CCOCC2)o1)c1ccc(Cl)cc1,86,96,95,101,161*,-376
N#CC1=C(N)NC(SCc2ccc(Br)cc2)=C(C#N)C12CCCCC2,u,256*[may fluoresce violet],18*[may fluoresce violet],u,79,5
O=C(Nc1ccc(Cl)cc1)C1C2C=CC3(O2)C1C(=O)N(CCN1CCCCC1)C3C(=O)NC1CCCCC1 (configuration not stated),18,387*[may fluoresce violet],58,u,83,-4
Cc1ccccc1-c1nc2sc3c(c2c(=O)o1)CCC3,66,114,99,121,97,10
CC(C)Cn1c(N)cc(=O)n(C)c1=O,93,97,95,95,84,61*
NS(=O)(=O)c1ccc(CCNc2ccc(C(F)(F)F)cn2)cc1,u,354*[may fluoresce violet],32*[may fluoresce violet],u,u,1
Cc1cc(NC(=O)CSC2=Nc3ccccc3C3=NC(Cc4ccccc4)C(=O)N23)n[nH]1 (configuration not stated),18,266*[may fluoresce violet],52,u,86,-12
Cn1c(=O)c(C(=O)Nc2ncccc2O)c(O)c2ccccc21,29,105,30*,49,88,26
COc1cc(C(O)P(=O)(OCC(C)C)OCC(C)C)cc(OC)c1OC (configuration not stated),53,183*,x,108,89,1
COC(=O)C(CO)NC(=O)C1CCCN1C(=O)CNC(=O)OCc1ccccc1 (configuration not stated),89,109,103,96,90,9
CCC(=O)N1CCc2cc(S(=O)(=O)CCC(=O)Nc3ccc(OC)cc3)ccc21,u,132,20*[may fluoresce violet],u,77,1
Cc1cc(/C([O-])=C(/C(=S)Nc2ccc(F)cc2)[n+]2ccccc2)c(C)n1-c1ccc(F)cc1,104,101,96,93,104,-16
COC(=O)c1ccc(SCc2cnc(Cl)s2)cc1,88,100,89,91,86,-1
CC(C)CCn1nnnc1CN1CCN(C(=O)c2ccco2)CC1,102,106,103,102,98,7
CCOc1cc(/C=C2\N=C(C)OC2=O)cc(Cl)c1OCC(=O)OC,96,96,103,106,170*,9
Cc1ccc(NC(=O)Nc2cccnc2)cc1Cl,99,101,102,98,94,-6
CC1CCCCN1S(=O)(=O)c1ccc(S(=O)(=O)N2CCCC2)cc1 (configuration not stated),104,105,100,106,94,2
CCOC(=O)C1=C(c2ccccc2)NC(SCC(=O)Nc2ccc(C)cc2)=C(C#N)C1c1ccco1 (configuration not stated),u,271*[may fluoresce violet],19*[may fluoresce violet],u,89,34
CCCCS(=O)(=O)NC1=NCN(CCO)CN1,u,303*[may fluoresce violet],61,u,75,2
